Experimental data as given in PubChem BioAssay (NCI).
This is part of a sample that, as a whole, favours compounds with a hit. Of some 79,000 tested, about 15% had one in any assay. Active and inactive are the calls of the source. Cut-off read from the data, not from the text of the source: active = growth inhibition above about 70%; inactive = the rest.

How the values were obtained:
[1] = NCI Yeast Anticancer Drug Screen. Data for the rad52 strain (AID 147);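 note: 0% = growth of vehicle-treated control cultures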; details: S. cerevisiae rad52 mutant growth inhibition, active compounds read high
How it was run: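 Read-out: growth inhibition versus vehicle-treated controls. Cells were a DNA repair-deficient yeast strain treated with compounds.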

[2] = NCI Yeast Anticancer Drug Screen. Data for the wt1 strain (AID 149);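 note: 0% = growth of vehicle-treated wt1 cultures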; details: S. cerevisiae wt1 strain (SPY 50644) growth inhibition, active compounds read high
How it was run: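 Growth inhibition read against vehicle controls after compound exposure of the wt1 yeast strain.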

[3] = NCI Yeast Anticancer Drug Screen. Data for the rad50EPP+ strain (AID 151);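 note: 0% = growth of vehicle-treated control cultures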; details: S. cerevisiae rad50 mutant strain, active compounds read high
How it was run: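 Growth inhibition read against vehicle controls in rad50EPP+ yeast, a strain altered in DNA damage repair, after compound exposure.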

[4] = NCI Yeast Anticancer Drug Screen. Data for the mgt1 strain (AID 153); details: S. cerevisiae mgt1 mutant growth inhibition, active compounds read high
How it was run: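 mgt1 yeast grown with test compound; read-out is growth inhibition versus vehicle-treated cultures.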

[5] = NCI Yeast Anticancer Drug Screen. Data for the rad50 strain (AID 155);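 note: 0% = growth of vehicle-only cultures of the same strain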; details: S. cerevisiae rad50 strain growth inhibition, active compounds read high
How it was run: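 Readout: growth inhibition relative to vehicle-treated cultures. Compound exposure was carried out in a genetically defined yeast strain deficient in DNA damage repair.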

[6] = NCI Yeast Anticancer Drug Screen. Data for the mec2-1 strain (AID 157); details: S. cerevisiae mec2-1 strain, active compounds read high
How it was run: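 Yeast mec2-1 mutant treated with compound. Readout: growth inhibition vs vehicle controls.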

[7] = NCI Yeast Anticancer Drug Screen. Data for the rad14 strain (AID 159);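 note: 0% = growth of vehicle-treated control cultures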; details: S. cerevisiae rad14 strain growth inhibition, active compounds read high
How it was run: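 Growth inhibition vs vehicle controls; genetically altered yeast strain (DNA damage repair defect) treated with test compounds.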

[8] = NCI Yeast Anticancer Drug Screen. Data for the sgs1 mgt1 strain (AID 161);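 note: 0% = growth of cultures given vehicle only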; details: S. cerevisiae sgs1 mgt1 strain, active compounds read high
How it was run: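 Inhibition of yeast growth, normalised to vehicle-treated controls, is reported for a strain bearing genetic alterations in DNA damage repair.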

[9] = NCI Yeast Anticancer Drug Screen. Data for the CLN2oe strain (AID 163);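 note: 0% = growth of vehicle-only control cultures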; details: S. cerevisiae CLN2oe strain, active compounds read high
How it was run: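 Read-out: yeast growth inhibition, expressed relative to vehicle-only controls. The strain bears an engineered cell-cycle alteration.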

[10] = NCI Yeast Anticancer Drug Screen. Data for the cln2 rad14 strain (AID 165);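 note: 0% = growth equal to vehicle treated cultures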; details: S. cerevisiae cln2 rad14 strain, active compounds read high
How it was run: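 cln2 rad14 yeast strain; compound exposure; growth inhibition read vs vehicle controls.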

[11] = NCI Yeast Anticancer Drug Screen. Data for the bub3 strain (AID 167); details: S. cerevisiae bub3 mutant strain, active compounds read high
How it was run: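 Readout: yeast growth inhibition, expressed relative to vehicle-only wells. The test organism is a mutant strain from a panel with lesions in DNA repair or checkpoint genes.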

[12] = NCI Yeast Anticancer Drug Screen. Data for the wt2 strain (AID 169);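 note: 0% = growth of vehicle-treated yeast cultures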; details: S. cerevisiae wt2 strain growth inhibition, active compounds read high
How it was run: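 Read-out: growth inhibition versus vehicle-treated control cultures after compound exposure of the yeast strain.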

[13] = NCI Yeast Anticancer Drug Screen. Data for the mlh1 strain (AID 171);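 note: 0% = growth of vehicle-treated control cultures of the same strain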; details: S. cerevisiae mlh1 strain growth inhibition, active compounds read high
How it was run: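 Read-out: growth inhibition versus vehicle controls. Strain: engineered yeast with a defined DNA repair or cell cycle defect, compound-treated.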

[14] = NCI Yeast Anticancer Drug Screen. Data for the sgs1 strain (AID 173);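 note: 0% = growth of vehicle-only control cultures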; details: S. cerevisiae sgs1 mutant, active compounds read high
How it was run: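 Read-out: yeast growth inhibition relative to vehicle controls, following compound exposure of a strain with a defined DNA repair/cell cycle alteration.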

[15] = NCI Yeast Anticancer Drug Screen. Data for the mlh1 rad18 strain (AID 175); details: S. cerevisiae mlh1 rad18 strain growth inhibition, active compounds read high
How it was run: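 Yeast w/ defined DNA-repair lesions; compound exposure; growth vs vehicle controls → % inhibition.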

[16] = NCI Yeast Anticancer Drug Screen. Data for the rad18 strain (AID 177); details: S. cerevisiae rad18 mutant growth inhibition, active compounds read high
How it was run: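 Readout: growth inhibition vs vehicle controls. Cells: genetically altered yeast strain, DNA repair defect.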

[17] = at 5.0 µM (retest, dose inferred, filed as 0.5)
[18] = at 50.0 µM (retest, dose inferred, filed as 5.0)

Measured: growth inhibition

CCCC(=O)Oc1c(C)cc([N+](=O)[O-])cc1[N+](=O)[O-]
inactive: [1]; at 1.2 µM 4% | [1]; at 3.7 µM 26% | [2]; at 1.2 µM 1% | [2]; at 3.7 µM 0% | [3]; at 1.2 µM 35% | [4]; at 1.2 µM 3% | [4]; at 3.7 µM 11% | [4]; at 11.0 µM 56% | [5]; at 1.2 µM 4% | [5]; at 3.7 µM 25% | [5]; [17] 14% | [6]; at 1.2 µM -1% | [6]; at 3.7 µM 21% | [6]; [17] 33% | [7]; at 1.2 µM 1% | [7]; at 3.7 µM 14% | [8]; [17] 39% | [9]; at 1.2 µM -11% | [9]; at 3.7 µM -2% | [10]; [17] -1% | [11]; at 1.2 µM 12% | [11]; at 3.7 µM 42% | [11]; [17] 40% | [12]; at 1.2 µM 2% | [12]; at 3.7 µM 4% | [13]; at 1.2 µM 2% | [13]; at 3.7 µM 12% | [14]; at 1.2 µM 5% | [14]; at 3.7 µM 27% | [15]; [17] 18% | [16]; at 1.2 µM 5% | [16]; at 3.7 µM 20%
active: [1]; at 11.0 µM 99% | [1]; at 33.0 µM 97% | [1]; at 100.0 µM 99% | [2]; at 11.0 µM 98% | [2]; at 33.0 µM 99% | [2]; at 100.0 µM 99% | [3]; at 3.7 µM 77% | [3]; at 11.0 µM 94% | [3]; at 33.0 µM 99% | [3]; at 100.0 µM 99% | [4]; at 33.0 µM 99% | [4]; at 100.0 µM 86% | [5]; at 11.0 µM 98% | [5]; at 33.0 µM 99% | [5]; [18] 99% | [5]; at 50.0 µM 99.4% | [5]; at 100.0 µM 99% | [6]; at 11.0 µM 99% | [6]; at 33.0 µM 99% | [6]; [18] 100% | [6]; at 50.0 µM 99.3% | [6]; at 100.0 µM 99% | [7]; at 11.0 µM 96% | [7]; at 33.0 µM 99% | [7]; at 100.0 µM 99% | [8]; [18] 99% | [8]; at 50.0 µM 99.4% | [9]; at 11.0 µM 94% | [9]; at 33.0 µM 99% | [9]; at 100.0 µM 99% | [10]; [18] 97% | [10]; at 50.0 µM 93.5% | [11]; at 11.0 µM 98% | [11]; at 33.0 µM 99% | [11]; [18] 99% | [11]; at 50.0 µM 99.5% | [11]; at 100.0 µM 99% | [12]; at 11.0 µM 98% | [12]; at 33.0 µM 99% | [12]; at 100.0 µM 99% | [13]; at 11.0 µM 99% | [13]; at 33.0 µM 99% | [13]; at 100.0 µM 99% | [14]; at 11.0 µM 99% | [14]; at 33.0 µM 99% | [14]; at 100.0 µM 99% | [15]; [18] 99% | [15]; at 50.0 µM 99.1% | [16]; at 11.0 µM 98% | [16]; at 33.0 µM 99% | [16]; at 100.0 µM 99%

Cc1cc(NCCCCCCCCNc2cc(C)nc3cc(N)ccc23)c2ccc(N)cc2n1
active: [1]; at 11.0 µM 75% | [1]; at 33.0 µM 98% | [1]; at 100.0 µM 95% | [2]; at 11.0 µM 92% | [2]; at 33.0 µM 98% | [2]; at 100.0 µM 96% | [3]; at 33.0 µM 95% | [3]; at 100.0 µM 95% | [4]; at 11.0 µM 80% | [4]; at 33.0 µM 98% | [4]; at 100.0 µM 95% | [5]; at 11.0 µM 92% | [5]; at 33.0 µM 97% | [5]; [18] 98% | [5]; at 50.0 µM 90.2% | [5]; at 100.0 µM 96% | [6]; at 11.0 µM 91% | [6]; at 33.0 µM 98% | [6]; [18] 98% | [6]; at 50.0 µM 91.4% | [6]; at 100.0 µM 96% | [7]; at 11.0 µM 87% | [7]; at 33.0 µM 97% | [7]; at 100.0 µM 96% | [8]; [18] 99% | [8]; at 50.0 µM 92.1% | [9]; at 33.0 µM 97% | [9]; at 100.0 µM 94% | [10]; [18] 98% | [10]; at 50.0 µM 88% | [11]; at 11.0 µM 90% | [11]; at 33.0 µM 97% | [11]; [18] 99% | [11]; at 50.0 µM 91.5% | [11]; at 100.0 µM 93% | [12]; at 33.0 µM 97% | [12]; at 100.0 µM 95% | [13]; at 11.0 µM 92% | [13]; at 33.0 µM 97% | [13]; at 100.0 µM 94% | [14]; at 33.0 µM 95% | [14]; at 100.0 µM 94% | [15]; [18] 98% | [15]; at 50.0 µM 89.2% | [16]; at 33.0 µM 97% | [16]; at 100.0 µM 93%
inactive: [1]; at 1.2 µM -41% | [1]; at 3.7 µM -45% | [2]; at 1.2 µM -65% | [2]; at 3.7 µM -41% | [3]; at 1.2 µM -47% | [3]; at 3.7 µM -30% | [3]; at 11.0 µM 50% | [4]; at 1.2 µM -72% | [4]; at 3.7 µM -79% | [5]; at 1.2 µM -39% | [5]; at 3.7 µM -32% | [5]; [17] 15% | [6]; at 1.2 µM -70% | [6]; at 3.7 µM -55% | [6]; [17] 12% | [7]; at 1.2 µM -40% | [7]; at 3.7 µM -35% | [8]; [17] 8% | [9]; at 1.2 µM -18% | [9]; at 3.7 µM -20% | [9]; at 11.0 µM 39% | [10]; [17] 18% | [11]; at 1.2 µM -64% | [11]; at 3.7 µM -45% | [11]; [17] 39% | [12]; at 1.2 µM -39% | [12]; at 3.7 µM -36% | [12]; at 11.0 µM 55% | [13]; at 1.2 µM -88% | [13]; at 3.7 µM -63% | [14]; at 1.2 µM -64% | [14]; at 3.7 µM -72% | [14]; at 11.0 µM 65% | [15]; [17] 7% | [16]; at 1.2 µM -45% | [16]; at 3.7 µM -65% | [16]; at 11.0 µM 66%
